In ChEMBL document CHEMBL3988442, “University of Dundee, Small-Polar-MMV Screening Library” (2021) one finds Percent Effect data, which are given here for 19 compounds.

Each structure is given as a SMILES string.

The target in the experiment is T1, Aspartate--tRNA(Asp/Asn) ligase (Mycobacterium tuberculosis (strain ATCC 25618 / H37Rv)) (UniProt P9WFW3).
T1 sequence (whole entry): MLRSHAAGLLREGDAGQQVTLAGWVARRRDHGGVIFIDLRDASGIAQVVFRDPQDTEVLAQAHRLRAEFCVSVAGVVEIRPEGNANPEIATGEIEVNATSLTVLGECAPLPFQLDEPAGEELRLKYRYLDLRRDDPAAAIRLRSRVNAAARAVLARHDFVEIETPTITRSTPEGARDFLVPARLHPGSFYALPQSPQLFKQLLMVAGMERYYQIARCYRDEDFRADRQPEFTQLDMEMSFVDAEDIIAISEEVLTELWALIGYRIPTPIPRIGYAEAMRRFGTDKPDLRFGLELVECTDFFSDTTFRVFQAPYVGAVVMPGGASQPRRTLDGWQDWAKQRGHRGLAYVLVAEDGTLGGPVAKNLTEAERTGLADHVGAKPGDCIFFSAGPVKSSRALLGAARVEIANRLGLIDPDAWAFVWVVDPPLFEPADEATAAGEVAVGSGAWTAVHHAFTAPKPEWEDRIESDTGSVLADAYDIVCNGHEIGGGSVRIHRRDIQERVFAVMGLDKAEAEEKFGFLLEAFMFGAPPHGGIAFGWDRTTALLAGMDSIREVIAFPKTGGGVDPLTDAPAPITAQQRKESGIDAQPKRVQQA
The experiment can be described thus: Assay for Asp RNA synthetase-1 from Mycobacterium tuberculosis. The class given is functional. More on the design: scale not given: in the data most compounds retested in dose-response had high values. The following applies: 30 µM.
`CCSCCC(=O)NS(=O)(=O)c1ccc2c(c1)OCCO2`: the Percent Effect was -0.722%. `O=C1CC(c2ccccc2)C2(CCN(CC3CC3)CC2)N1` (centres undefined): the Percent Effect is -1.66%. The figure for `Cn1ccc2ccnc(CC3CN(C(=O)C4CCC(F)(F)CC4)C3)c21` is 0.551%. Under `Cn1cc(C(=O)NC2CCN(C(=O)NCCSC(F)(F)F)CC2)cn1` stands 0.597%.

Turning to `CN(Cc1nnc(C2CC2)o1)C1CCN(CCCc2cnn(C)c2)C1` (centres undefined), the Percent Effect is 5.28%.

Regarding `CCOC(=O)C1CCN(C(=O)Cn2ccc3cc(Br)ccc32)CC1`, the Percent Effect was -2.06%. Under `COCCOc1ncccc1C(=O)Nc1ccc(-n2cncn2)c(F)c1` stands -3.21%; under `CC(=O)N1CCc2c(nc(-c3ccncc3)nc2N(C)CC(O)CO)C1` (centres undefined), -1.07%; under `CN1CCOC(CNCc2nc(-c3ccccc3)cs2)C1` (centres undefined), -7.57%.

On to `CN(C)C(=O)NCc1cc2n(n1)CCN(C[C@H]1[C@@H]3CNC[C@@H]31)C2`, for which the Percent Effect was -4.99%. The figure for `CN1CCCC1CNC(=O)c1nnn(-c2ccc(F)cc2)c1C1CC1` (centres undefined) is 3.7%. The figure for `CC(Cn1ccnc1)NC(=O)NCCc1ccccn1` (centres undefined) is -8.15%; for `Cc1cnn(CCC(=O)N2CCC(Nc3cccnn3)CC2)c1` it is 1.38%.

As to `CCn1cnnc1CNC(=O)c1ccc(Cl)cc1F`, the Percent Effect was found to be 1.24%.

For the compound `Cn1nc(C(=O)N2CCCCC2c2nc3cc(F)ccc3[nH]2)ccc1=O` (centres undefined), the Percent Effect was -2.79%. As for `Cc1nn(C)c(C)c1C1CCCN1C(=O)c1ccc(CN(C)C)cc1` (centres undefined), the Percent Effect is -2.88%. Under `O=C(CN1CCCCC1Cn1cncn1)NCc1ccccn1` (centres undefined) stands 4.05%; under `CCc1cc(NC2CCN(S(C)(=O)=O)CC2)n2nc(C)c(C)c2n1`, 1.78%; under `CCc1nc(CN(C)C2CCN(CCNS(=O)(=O)CC)C2)no1` (centres undefined), 5.16%.
